Source: PubChem BioAssay (National Center for Advancing Translational Sciences (NCATS))
Giardia killer: Giardia lamblia killing; actives 0.15% (n = 340,000); Giardia lamblia trophozoite viability; activity change, % at 7.66 µM, hits read low; in the data active = activity change below about -80%; inconclusive = between about -30% and that limit;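 also: parasites exposed to compound for two days anaerobically before the ATP read; % is scaled to controls: 0 for no effect and ±100 for the full control effect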
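Compounds were tested on trophozoites seeded at 100 cells/well and held 48 hrs at 37 deg C anaerobically. An ATP-based luminescent kit measured the remaining live cells.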
SW480 rereplic: DNA re-replication induction in SW480 cells. Potency, µM (highest dose often 46.1 µM), for the others: at the highest dose re-replication activation, usual class: activators. SW480 DNA re-replication, Hoechst DNA content imaging, 48 h. actives 1.8% (n = 340,000). AID 624297; also: potency is read from the fitted curve at half-maximal effect; % of control where 0% means no effect; nearly all actives have a fitted effect of over 55% in size
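250 cells/well; 23 nL cpd via pin tool; 48 hr, 37 C, 5% CO2; Hoechst 40 min; imager read of total nuclear intensity, ex 405/em 500-530 nm.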
Vif-A3G inh: Vif-A3G binding inhibition. Q9HC16. HeLa A3G-eYFP + Vif (tagged APOBEC3G with the HIV-1 protein that degrades it), YFP fluorescence, overnight. Potency, µM (doses to about 46.1 µM), without a hit: at the highest dose activity, negative = active, actives largely listed as inhibitors. actives 0.076% (n = 410,000). AID 602310; also: potency is read from the fitted curve at half-maximal effect; % is scaled to controls: 0 for no effect and ±100 for the full control effect; nearly all actives have a fitted effect of over 60% in size
Target sequence (Q9HC16 whole entry, looked up): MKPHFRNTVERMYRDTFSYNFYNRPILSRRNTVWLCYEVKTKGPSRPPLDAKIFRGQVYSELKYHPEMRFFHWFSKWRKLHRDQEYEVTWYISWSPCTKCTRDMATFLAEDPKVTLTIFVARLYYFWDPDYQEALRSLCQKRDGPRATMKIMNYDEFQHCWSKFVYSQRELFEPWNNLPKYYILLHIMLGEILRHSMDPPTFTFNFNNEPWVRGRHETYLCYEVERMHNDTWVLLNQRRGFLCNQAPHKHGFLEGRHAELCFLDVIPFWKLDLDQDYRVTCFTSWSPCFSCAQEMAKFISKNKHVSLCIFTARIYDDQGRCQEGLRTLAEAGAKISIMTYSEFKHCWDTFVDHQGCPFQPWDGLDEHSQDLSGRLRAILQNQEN
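Read-out is eYFP fluorescence (Ex 488/Em 500-530) from Vif-expressing HeLa A3G-eYFP cells; more signal means A3G escaped Vif-mediated degradation. Cells plated overnight, compound pinned in, incubated overnight at 37 deg C.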
IL-1B inflam inh: inflammasome signaling inhibition, IL-1 beta readout; activity change, % at 57.5 µM; THP-1 LPS/ATP IL-1B secretion, AlphaLISA, 16 h; stronger effect = lower value; actives 4.7% (n = 360,000); in the data active = activity change below about -50%; inconclusive = mostly about -30% to -49%; also: % is scaled to controls: 0 for no effect and ±100 for the full control effect
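THP-1 cells pretreated 1 hr with compounds (up to 57.5 uM final), then stimulated with LPS (250 ng/mL final) plus ATP (1.25 mM final); secreted IL-1B measured by AlphaLISA after 16 hr, decreased signal indicating inhibition.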
MCF10A rereplic: inducers of DNA re-replication in MCF 10A breast cells | Potency, µM (top dose mostly 46.1 µM), inactives show at the top dose activity, positive = re-replication, usual class: activators | MCF 10A DNA re-replication, Hoechst nuclear intensity, 48 h | actives 2.9% (n = 350,000); also: potency is read from the fitted curve at half-maximal effect; % of control where 0% means no effect; nearly all actives have a fitted effect of over 50% in size
Vif-APOBEC3F blk: inhibitors of Vif-A3F interaction. actives 0.2% (n = 390,000). HeLa A3F-eYFP + Vif (tagged APOBEC3F with the HIV-1 protein that degrades it), YFP fluorescence increase. Potency, µM (series often up to 46.1 µM), for the others: at the highest dose activity, negative = active; also: potency is read from the fitted curve at half-maximal effect; % of control where 0% means no effect; nearly all actives have a fitted effect of over 65% in size
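HeLa cells stably expressing A3F-eYFP plus Vif, plated and incubated overnight at 37 deg C, then exposed to compounds overnight at 37 deg C. Blocked degradation read as raised yellow fluorescence (Ex 488/Em 500-530).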
Numbers without * were called inactive; ? = inconclusive; . = not tested or not shown; [ ] = dose if it differs, or a comment. The list is not random: actives were taken first. Their share in the collection is about 6.9%. Unless noted, calls follow the shape of the dose curve; as a rule, active = well fitted curve in the direction sought with a large enough effect; inconclusive = small, poorly fitted or top-dose-only effect, or another doubt; inactive = no such curve, though single readings can be large; an effect the other way counts as inactive or inconclusive.

SMILES | Giardia killer | SW480 rereplic | Vif-A3G inh | IL-1B inflam inh | MCF10A rereplic | Vif-APOBEC3F blk
O=C(OCCNc1ncc(C(F)(F)F)cc1Cl)c1ccc(S(=O)(=O)N2CCOCC2)cc1 | 13 | -6% | 0% | 7 | 8% | 6%
O=C1C[C@H]2C=CCc3cccc(c32)CN1Cc1ccc(Br)cc1 | . | . | -2% | . | . | .
O=C(/C=C/c1ccccc1Cl)c1ccccc(=O)c1O | 2 | 12µM* | ? | -97* | 10µM* | ?
Cc1cc(C)cc(NC(=O)NCc2noc3ccccc23)c1 | . | . | -1% | . | . | 0%
CCCCSCCCNC(=O)c1cn(C)c2ccc(S(=O)(=O)N3CCCCCC3)cc2c1=O | . | . | -3% | . | . | 3%
CCN1CCN(c2ccc(Cl)cc2NC(=O)c2ccco2)CC1 | 2 | 3% | 4% | -62* | 15% | 14%
c1csc(-c2nn3c(C4COc5ccccc5O4)nnc3s2)c1 (configuration not stated) | -8 | 3.7µM* | -2% | 3 | ? | 6%
CC(=NCCc1c(C)[nH]c2ccc(C)cc12)C1=C(O)CC(c2ccccc2)CC1=O (configuration not stated) | 0 | 6.5µM* | ? | -28 | 2.3µM* | -3%
O=C(CN1C(=O)C2C3C=CC(C3)C2C1=O)OCC(=O)c1ccc([N+](=O)[O-])cc1 (configuration not stated) | -5 | -4% | 0% | -69* | ? | -14%
CCN(CC(=O)Nc1ccc(NC(C)=O)cc1)C(=O)COc1ccccc1-c1ccccc1 | -7 | -3% | 0% | -6 | -6% | -4%
CCCSc1ncc(Cl)c(C(=O)Nc2sc3c(c2C(=O)NCCCOC)CCCC3)n1 | . | . | 1% | . | . | .
Cc1ccc(NCc2nnc(SCC(=O)Nc3cccc(O)c3)n2CC2CCCO2)c(C)c1 (configuration not stated) | 9 | -8% | 1% | -51* | 7% | 8%
CCc1ccccc1NC(=O)c1ccc2c(c1)N(Cc1cc(C)ccc1C)C(=O)c1ccccc1S2(=O)=O | . | . | 3% | . | . | 3%
COc1cc(/C=C/C(=O)Nc2nc3ccc(S(=O)(=O)N(C)C)cc3s2)cc(OC)c1OC | 22 | 10µM* | -1% | 28 | ? | -5%
CCCOc1cccn2c(N(C)C(=O)c3ccccc3F)c(CC)nc12 | . | . | 1% | 47 | . | .
CCOC(=O)c1noc2ncnc(N3CCN(c4cccc(Cl)c4)CC3)c12 | . | . | 0% | . | . | 10%
CCNc1nc(NC(C)(C)C)nc(N2CCCCC2)n1 | -1 | 15µM* | -1% | -81* | 18µM* | -15%
COc1ccc2oc(=O)c(C(=O)NCc3ccc(C)cc3)cc2c1 | 6 | -8% | 1% | -4 | 11% | -15%
Cc1cc(NC(=O)CSCC(=O)N(c2ccc(F)cc2)C(C(=O)NC2CCCCC2)c2ccc(O)c(O)c2)no1 (configuration not stated) | -25 | 1% | 1% | -50* | -7% | 1%
Cc1cc(NC(=O)/C=C/c2cccc(Cl)c2)n(-c2nc3ccccc3[nH]2)n1 | 2 | ? | 0% | 27 | 21µM* | ?
Cc1c(C(=O)Nc2ccccc2N2CCN(C)CC2)oc2ccc(F)cc12 | -13 | ? | -24% | -78* | ? | -13%
COC(=O)CN1C(=O)[C@@H]2[C@H](C1=O)[C@@H]1CC(C(=O)OC)=C[C@@H](C(=O)OC)C3C1=C(C(=O)[C@]3(C)NC(=O)c1ccccc1)[C@@H]2C (some centres not stated) | 12 | . | 5% | . | . | .
CCN1c2ccccc2-c2nc(SCC(=O)Nc3cc(F)ccc3F)ncc2S1(=O)=O | . | . | -3% | . | . | 0%
CCCCC(=NCCc1c(C)[nH]c2ccccc12)C1=C(O)CC(c2ccccc2)CC1=O (configuration not stated) | 34 | 10µM* | ? | ? | 8.2µM* | -12%
Cc1ccc2c(c1)Oc1ccc(NC(=O)CCl)cc1C(=O)N2 | -11 | 2.3µM* | ? | -100* | 5.8µM* | 10%
